Measured values from the supplement of paper PMC10849652.
Targets with a hit are over-represented here; the source holds about 7,900 in all. About 0.6% of all pairs of compound and target were hits. Unmarked numbers belong to inactive results.

Key:
Assay in all cases: log2 fold change, soluble protein after heating vs DMSO (PISA); higher = thermal stabilisation; K562 cells, 10 uM, 30 min; active = over 0.2 and 3.5 SD of the protein, either way, in both replicates (recomputed)
[1] = compound: NC(=O)Nc1cc(-c2cccc(F)c2)sc1C(=O)N[C@H]1CCCNC1
In short: (§1)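 Thermal stability values are relative to control samples and come from duplicates. They are expressed as log2 fold changes. For measurement, K562 cells (2×10^6 cells/mL) received 10 μM compound for 30 min, and aliquots were heated for 3 min over 48°C-58°C, pooled, and extracted at 4°C in PBS with 0.5% NP-40. Soluble protein, the supernatant after 21,000xg for 90 min, was quantified by TMTpro 16plex LC-MS/MS with equalised channel sums.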

[2] = compound: NC(=O)c1cnc(N[C@@H]2CCCC[C@@H]2N)nc1Nc1cccc(-n2nccn2)c1
In short: as §1

[3] = compound: NC1(c2ccc(-c3nc4ccn5c(=O)[nH]nc5c4cc3-c3ccccc3)cc2)CCC1
In short: as §1

[4] = compound: NCC(=O)Nc1ccc(-n2nc(C(F)(F)F)cc2-c2ccc3c(ccc4ccccc43)c2)cc1
In short: as §1

[5] = compound: Nc1ccccc1NC(=O)c1ccc(CNC(=O)OCc2cccnc2)cc1 [entinostat]
In short: as §1

[6] = compound: O=C(CCCCCCC(=O)Nc1ccccc1)NO [vorinostat]
In short: as §1

[7] = compound: O=C(CCCCCCNC(=O)c1cnc(N(c2ccccc2)c2ccccc2Cl)nc1)NO [citarinostat]
In short: as §1

[8] = compound: O=C(O)c1ccc2c(c1)nc(Nc1cccc(Cl)c1)c1ccncc12 [silmitasertib]
In short: as §1

[9] = compound: O=C1NC(=O)C(c2cnc3ccccn23)=C1c1cn2c3c(cc(F)cc13)CN(C(=O)N1CCCCC1)CC2
In short: as §1

[10] = compound: c1cc(OCCN2CCCCC2)cc(-c2n[nH]c3ccc(-c4nnc[nH]4)cc23)c1
In short: as §1

[11] = compound: c1cn2cc(-c3ccc4cn[nH]c4c3)nc(Nc3ccc(N4CCOCC4)cc3)c2n1 [entospletinib]
In short: as §1

ALDH1B1 (UniProt P30837)
Chain of UniProt P30837 (P30837 whole entry, looked up): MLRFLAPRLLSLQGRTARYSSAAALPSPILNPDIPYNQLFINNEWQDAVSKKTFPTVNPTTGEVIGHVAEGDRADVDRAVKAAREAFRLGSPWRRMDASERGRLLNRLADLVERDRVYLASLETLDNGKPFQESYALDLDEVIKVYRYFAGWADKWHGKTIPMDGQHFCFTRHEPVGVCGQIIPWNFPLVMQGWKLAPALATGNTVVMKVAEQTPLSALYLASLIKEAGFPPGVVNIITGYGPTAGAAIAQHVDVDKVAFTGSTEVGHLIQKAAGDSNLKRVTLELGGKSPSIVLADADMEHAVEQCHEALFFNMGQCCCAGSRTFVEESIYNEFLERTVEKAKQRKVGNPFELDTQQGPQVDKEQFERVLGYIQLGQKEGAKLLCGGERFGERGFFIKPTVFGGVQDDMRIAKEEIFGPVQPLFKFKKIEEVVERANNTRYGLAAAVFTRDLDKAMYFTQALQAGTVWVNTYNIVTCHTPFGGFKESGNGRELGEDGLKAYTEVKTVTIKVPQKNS
log2 fold change [1]: 0 | log2 fold change [2]: -0.039 | log2 fold change [3]: -0.065 | log2 fold change [4]: -0.054 | log2 fold change [5]: -0.019 | log2 fold change [6]: 0.281 (active) | log2 fold change [7]: 0.051 | log2 fold change [8]: -0.037 | log2 fold change [9]: -0.015 | log2 fold change [10]: 0.058 | log2 fold change [11]: -0.018

AP2A1 (UniProt O95782)
log2 fold change [1]: -0.38 (active) | log2 fold change [2]: 0.061 | log2 fold change [3]: 0.041 | log2 fold change [4]: 0.026 | log2 fold change [5]: -0.002 | log2 fold change [6]: 0.038 | log2 fold change [7]: 0.005 | log2 fold change [8]: 0.047 | log2 fold change [9]: -0.275 (active) | log2 fold change [10]: -0.227 (active) | log2 fold change [11]: 0.017

ACAP2 (UniProt Q15057)
Chain of UniProt Q15057 (Q15057 whole entry, looked up): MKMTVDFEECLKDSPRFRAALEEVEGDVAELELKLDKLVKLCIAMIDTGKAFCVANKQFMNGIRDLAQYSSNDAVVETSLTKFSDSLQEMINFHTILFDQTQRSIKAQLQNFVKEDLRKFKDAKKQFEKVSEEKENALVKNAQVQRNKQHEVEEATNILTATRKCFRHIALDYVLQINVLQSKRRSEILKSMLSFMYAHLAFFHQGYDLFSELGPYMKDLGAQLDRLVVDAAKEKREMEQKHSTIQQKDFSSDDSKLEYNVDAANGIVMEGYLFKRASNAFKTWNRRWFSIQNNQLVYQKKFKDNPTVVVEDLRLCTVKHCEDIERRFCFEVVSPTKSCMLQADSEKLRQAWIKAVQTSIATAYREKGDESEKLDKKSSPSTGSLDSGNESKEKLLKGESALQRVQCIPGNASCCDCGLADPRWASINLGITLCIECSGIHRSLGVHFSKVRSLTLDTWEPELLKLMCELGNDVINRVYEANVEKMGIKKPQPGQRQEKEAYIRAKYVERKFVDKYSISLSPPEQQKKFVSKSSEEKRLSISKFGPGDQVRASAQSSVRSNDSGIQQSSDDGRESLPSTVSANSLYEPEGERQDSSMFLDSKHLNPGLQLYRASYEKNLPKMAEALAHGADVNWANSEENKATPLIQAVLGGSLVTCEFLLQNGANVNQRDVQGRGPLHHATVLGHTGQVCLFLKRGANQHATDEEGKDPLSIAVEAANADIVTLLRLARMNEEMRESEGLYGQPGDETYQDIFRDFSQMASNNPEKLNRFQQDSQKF
log2 fold change [1]: -0.016 | log2 fold change [2]: -0.075 | log2 fold change [3]: 0.026 | log2 fold change [4]: -0.035 | log2 fold change [5]: 0.005 | log2 fold change [6]: 0 | log2 fold change [7]: 0.029 | log2 fold change [8]: -0.007 | log2 fold change [9]: -0.078 | log2 fold change [10]: 0.045 | log2 fold change [11]: -0.073

AKT2 (UniProt P31751)
log2 fold change [1]: -0.008 | log2 fold change [2]: -0.266 (active) | log2 fold change [3]: 1.18 (active) | log2 fold change [4]: -0.051 | log2 fold change [5]: 0.085 | log2 fold change [6]: 0.022 | log2 fold change [7]: 0.077 | log2 fold change [8]: -0.026 | log2 fold change [9]: -0.017 | log2 fold change [10]: -0.013 | log2 fold change [11]: 0.005

APOB (UniProt P04114)
log2 fold change [1]: -0.206 | log2 fold change [2]: -0.387 | log2 fold change [3]: -0.621 (active) | log2 fold change [4]: -0.806 (active) | log2 fold change [5]: 0.042 | log2 fold change [6]: -0.009 | log2 fold change [7]: 0.015 | log2 fold change [8]: 0.068 | log2 fold change [9]: 0.001 | log2 fold change [10]: 0.056 | log2 fold change [11]: 0.04

ARFGAP2 (UniProt Q8N6H7)
Chain of UniProt Q8N6H7 (Q8N6H7 whole entry, looked up): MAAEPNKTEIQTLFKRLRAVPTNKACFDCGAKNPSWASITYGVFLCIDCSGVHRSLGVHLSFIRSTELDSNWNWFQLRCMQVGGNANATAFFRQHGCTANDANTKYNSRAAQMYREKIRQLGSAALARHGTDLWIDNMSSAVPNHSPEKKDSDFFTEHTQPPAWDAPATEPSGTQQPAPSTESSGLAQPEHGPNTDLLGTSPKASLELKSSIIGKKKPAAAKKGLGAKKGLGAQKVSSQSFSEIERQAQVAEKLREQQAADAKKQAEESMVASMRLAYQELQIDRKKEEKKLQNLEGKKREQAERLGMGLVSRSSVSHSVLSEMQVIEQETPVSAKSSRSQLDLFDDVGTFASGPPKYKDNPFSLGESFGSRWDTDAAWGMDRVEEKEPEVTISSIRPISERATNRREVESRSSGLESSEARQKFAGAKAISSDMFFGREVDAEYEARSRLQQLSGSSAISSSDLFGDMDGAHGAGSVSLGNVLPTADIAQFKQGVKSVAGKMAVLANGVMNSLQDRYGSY
log2 fold change [1]: -0.007 | log2 fold change [2]: -0.097 | log2 fold change [3]: -0.08 | log2 fold change [4]: -0.014 | log2 fold change [5]: 0.037 | log2 fold change [6]: -0.017 | log2 fold change [7]: 0.015 | log2 fold change [8]: 0.017 | log2 fold change [9]: -0.016 | log2 fold change [10]: -0.035 | log2 fold change [11]: 0.007

AHCYL1 (UniProt O43865)
Chain of UniProt O43865 (O43865 whole entry, looked up): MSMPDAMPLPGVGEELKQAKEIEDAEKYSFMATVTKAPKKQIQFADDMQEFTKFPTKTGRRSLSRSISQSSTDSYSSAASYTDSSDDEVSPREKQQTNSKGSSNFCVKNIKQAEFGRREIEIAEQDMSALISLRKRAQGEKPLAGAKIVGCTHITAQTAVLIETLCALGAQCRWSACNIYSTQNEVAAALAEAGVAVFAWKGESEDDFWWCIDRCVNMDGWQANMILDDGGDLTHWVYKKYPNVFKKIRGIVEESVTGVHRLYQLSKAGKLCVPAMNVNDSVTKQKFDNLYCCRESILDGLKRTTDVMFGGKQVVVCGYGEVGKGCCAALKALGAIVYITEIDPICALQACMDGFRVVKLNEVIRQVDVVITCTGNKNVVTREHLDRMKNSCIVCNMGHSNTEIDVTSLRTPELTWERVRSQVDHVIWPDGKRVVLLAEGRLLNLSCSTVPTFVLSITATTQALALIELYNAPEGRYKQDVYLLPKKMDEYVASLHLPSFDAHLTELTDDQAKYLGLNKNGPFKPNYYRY
log2 fold change [1]: 0.183 | log2 fold change [2]: 0.106 | log2 fold change [3]: 0.003 | log2 fold change [4]: 0.046 | log2 fold change [5]: -0.109 | log2 fold change [6]: 0.116 | log2 fold change [7]: -0.017 | log2 fold change [8]: 0.188 | log2 fold change [9]: -0.002 | log2 fold change [10]: 0.253 | log2 fold change [11]: 0.072

ATP11A (UniProt P98196)
Chain of UniProt P98196 (P98196 whole entry, looked up): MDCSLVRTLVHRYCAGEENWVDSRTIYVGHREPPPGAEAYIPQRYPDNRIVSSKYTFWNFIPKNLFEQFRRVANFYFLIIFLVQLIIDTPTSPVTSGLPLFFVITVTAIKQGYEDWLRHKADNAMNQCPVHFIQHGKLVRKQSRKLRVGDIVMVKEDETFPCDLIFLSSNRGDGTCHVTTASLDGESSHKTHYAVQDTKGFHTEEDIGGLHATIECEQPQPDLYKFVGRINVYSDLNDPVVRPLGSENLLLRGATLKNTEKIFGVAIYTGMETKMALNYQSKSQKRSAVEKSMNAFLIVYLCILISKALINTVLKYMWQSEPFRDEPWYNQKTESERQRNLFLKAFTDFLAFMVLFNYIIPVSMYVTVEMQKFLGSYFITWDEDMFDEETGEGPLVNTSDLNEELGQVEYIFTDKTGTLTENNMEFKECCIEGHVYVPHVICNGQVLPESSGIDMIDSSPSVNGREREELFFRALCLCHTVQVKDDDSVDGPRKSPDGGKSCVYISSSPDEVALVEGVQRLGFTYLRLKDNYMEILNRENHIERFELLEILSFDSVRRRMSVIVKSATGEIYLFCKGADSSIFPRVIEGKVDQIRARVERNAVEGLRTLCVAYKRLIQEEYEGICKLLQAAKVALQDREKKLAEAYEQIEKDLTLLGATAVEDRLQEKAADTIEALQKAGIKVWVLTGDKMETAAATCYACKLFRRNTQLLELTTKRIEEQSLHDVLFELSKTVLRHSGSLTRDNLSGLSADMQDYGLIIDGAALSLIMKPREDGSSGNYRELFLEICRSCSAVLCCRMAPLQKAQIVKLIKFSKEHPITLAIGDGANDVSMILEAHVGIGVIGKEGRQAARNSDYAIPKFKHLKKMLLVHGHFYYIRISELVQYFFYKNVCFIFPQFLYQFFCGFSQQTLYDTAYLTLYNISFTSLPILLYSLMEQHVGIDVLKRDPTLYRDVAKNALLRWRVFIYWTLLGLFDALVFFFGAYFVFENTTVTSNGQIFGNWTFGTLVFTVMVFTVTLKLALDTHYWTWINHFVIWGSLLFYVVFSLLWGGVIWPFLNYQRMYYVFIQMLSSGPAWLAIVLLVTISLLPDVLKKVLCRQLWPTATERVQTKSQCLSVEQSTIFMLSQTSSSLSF
log2 fold change [1]: -0.034 | log2 fold change [2]: 0.065 | log2 fold change [3]: -0.001 | log2 fold change [4]: -0.054 | log2 fold change [5]: -0.025 | log2 fold change [6]: -0.08 | log2 fold change [7]: -0.154 | log2 fold change [8]: 0.065 | log2 fold change [9]: -0.024 | log2 fold change [10]: -0.32 (active) | log2 fold change [11]: 0.158

BAIAP2 (UniProt Q9UQB8)
log2 fold change [1]: -0.229 (active) | log2 fold change [2]: -0.083 | log2 fold change [3]: -0.086 | log2 fold change [4]: -0.014 | log2 fold change [5]: 0.019 | log2 fold change [6]: 0.082 | log2 fold change [7]: 0.031 | log2 fold change [8]: -0.016 | log2 fold change [9]: 0.04 | log2 fold change [10]: -0.034 | log2 fold change [11]: -0.012

ABCB6 (UniProt Q9NP58)
log2 fold change [1]: 0.005 | log2 fold change [2]: -0.111 | log2 fold change [3]: -0.456 (active) | log2 fold change [4]: -0.015 | log2 fold change [5]: -0.011 | log2 fold change [6]: 0.044 | log2 fold change [7]: 0.063 | log2 fold change [8]: 0.018 | log2 fold change [9]: -0.047 | log2 fold change [10]: -0.021 | log2 fold change [11]: 0.026

ADD1 isoform 3 (UniProt P35611)
Chain of UniProt P35611 (P35611 whole entry, looked up): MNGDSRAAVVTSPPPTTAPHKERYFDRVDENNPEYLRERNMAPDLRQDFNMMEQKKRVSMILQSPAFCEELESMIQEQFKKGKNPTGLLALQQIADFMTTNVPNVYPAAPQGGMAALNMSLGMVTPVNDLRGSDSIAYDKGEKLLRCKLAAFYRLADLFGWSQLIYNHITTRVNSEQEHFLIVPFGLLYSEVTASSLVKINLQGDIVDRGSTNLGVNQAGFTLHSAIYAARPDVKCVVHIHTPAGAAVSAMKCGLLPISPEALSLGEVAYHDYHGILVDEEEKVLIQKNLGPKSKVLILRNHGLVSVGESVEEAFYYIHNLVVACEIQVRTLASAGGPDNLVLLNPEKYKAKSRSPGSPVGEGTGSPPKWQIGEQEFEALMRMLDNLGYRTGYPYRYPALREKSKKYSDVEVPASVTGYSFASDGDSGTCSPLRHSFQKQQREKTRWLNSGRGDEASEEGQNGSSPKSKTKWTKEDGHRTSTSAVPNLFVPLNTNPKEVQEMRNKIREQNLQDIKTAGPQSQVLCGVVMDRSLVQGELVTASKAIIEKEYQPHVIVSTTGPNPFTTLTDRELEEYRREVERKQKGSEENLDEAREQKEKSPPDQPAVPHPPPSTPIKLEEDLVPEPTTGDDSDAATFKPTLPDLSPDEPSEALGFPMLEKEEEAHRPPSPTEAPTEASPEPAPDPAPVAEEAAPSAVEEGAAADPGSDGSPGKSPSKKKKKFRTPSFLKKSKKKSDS
log2 fold change [1]: 0.03 | log2 fold change [2]: -0.016 | log2 fold change [3]: 0.034 | log2 fold change [4]: -0.02 | log2 fold change [5]: -0.071 | log2 fold change [6]: 0.01 | log2 fold change [7]: 0.034 | log2 fold change [8]: -0.01 | log2 fold change [9]: -0.06 | log2 fold change [10]: 0.01 | log2 fold change [11]: 0.007

ATAD3A isoform 2 (UniProt Q9NVI7)
log2 fold change [1]: 0.011 | log2 fold change [2]: -0.088 | log2 fold change [3]: -0.128 | log2 fold change [4]: -0.088 | log2 fold change [5]: 0.053 | log2 fold change [6]: 0.123 | log2 fold change [7]: 0.076 | log2 fold change [8]: 0.051 | log2 fold change [9]: 0.12 | log2 fold change [10]: -0.127 | log2 fold change [11]: 0.024

ASS1 (UniProt P00966)
log2 fold change [1]: -0.054 | log2 fold change [2]: -0.184 | log2 fold change [3]: -0.087 | log2 fold change [4]: 0.026 | log2 fold change [5]: 0.096 | log2 fold change [6]: -0.052 | log2 fold change [7]: -0.037 | log2 fold change [8]: 0.02 | log2 fold change [9]: -0.013 | log2 fold change [10]: 0.013 | log2 fold change [11]: 0.096

ACAD9 (UniProt Q9H845)
Chain of UniProt Q9H845 (Q9H845 whole entry, looked up): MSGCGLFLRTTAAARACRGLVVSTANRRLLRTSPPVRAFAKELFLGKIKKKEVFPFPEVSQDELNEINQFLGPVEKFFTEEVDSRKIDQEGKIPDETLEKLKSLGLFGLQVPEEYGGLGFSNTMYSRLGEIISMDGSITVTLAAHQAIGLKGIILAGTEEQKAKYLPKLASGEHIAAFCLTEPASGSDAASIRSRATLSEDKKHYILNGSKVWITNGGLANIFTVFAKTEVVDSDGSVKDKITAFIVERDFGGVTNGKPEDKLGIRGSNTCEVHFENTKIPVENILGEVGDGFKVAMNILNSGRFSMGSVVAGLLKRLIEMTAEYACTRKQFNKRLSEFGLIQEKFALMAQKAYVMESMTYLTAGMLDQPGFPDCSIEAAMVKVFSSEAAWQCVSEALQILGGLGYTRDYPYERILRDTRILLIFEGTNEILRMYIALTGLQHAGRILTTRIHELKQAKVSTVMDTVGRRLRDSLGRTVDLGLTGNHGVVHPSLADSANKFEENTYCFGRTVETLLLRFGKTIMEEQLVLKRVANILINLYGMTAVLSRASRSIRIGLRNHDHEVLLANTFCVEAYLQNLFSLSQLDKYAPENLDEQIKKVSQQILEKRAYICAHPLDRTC
log2 fold change [1]: -0.009 | log2 fold change [2]: -0.051 | log2 fold change [3]: -0.036 | log2 fold change [4]: -0.012 | log2 fold change [5]: -0.021 | log2 fold change [6]: 0.033 | log2 fold change [7]: 0.035 | log2 fold change [8]: 0.021 | log2 fold change [9]: -0.016 | log2 fold change [10]: 0.007 | log2 fold change [11]: 0.02
